Screening data from PubChem.
Hits are enriched below; roughly 4.1% of the tested compounds scored in any of these assays.
FBA Mtb inh = inhibitors of M. tuberculosis fructose-bisphosphate aldolase; purified M. tuberculosis FBA, fluorescence read-out; inhibition, % at 1 µM; 360,000 compounds, 2.3% hits; in the data active = inhibition above about 27%;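 note: 0% = vehicle and 100% = reference inhibitor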
GDH-TPI counter = inhibits GDH-TPI coupling enzymes, artifact for Mtb FBA screen | GDH-TPI coupled enzyme counterscreen, NADH absorbance | inhibition, % at 4.8 µM | 360,000 compounds, 1.2% hits | AID 588335; in the data active = inhibition above about 30%;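 note: 0% = DMSO wells and 100% = wells lacking the enzyme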
BH1578 lux ind = induces V. cholerae light production without autoinducers; V. cholerae BH1578 lux reporter, luminescence, 6 h; activation, % at 18.7 µM; 350,000 compounds, 0.16% hits; AID 588436; in the data active = activation mostly above about 9.7%, no sharp cut-off
UGM FP inh = Mtb UDP-galactopyranose mutase inhibition; purified UGM, fluorescence polarization probe displacement; inhibition, % at 10 µM; P9WIQ1; 320,000 compounds, 0.06% hits; AID 504406; in the data active = inhibition above about 10%, passing the limit was not always enough
Rv3671c inh = inhibitors of M. tuberculosis serine protease Rv3671c. P9WHR9. 320,000 compounds, 0.048% hits. inhibition, % at 5.96 µM; in the data active = inhibition above about 38%;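 note: extracellular domain of Rv3671c used as enzyme; 0% = enzyme with DMSO and 100% = no enzyme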
RecA splice inh = Mtb RecA intein splicing inhibition. inhibition, % (no concentration beside the values). P9WHJ3. cell-free RecA intein splicing, fluorescence. 290,000 compounds, 0.75% hits; in the data active = inhibition above about 30%;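 note: 0% = vehicle wells and 100% = reference inhibitor control wells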
Target sequence (P9WHJ3 whole entry, looked up, canonical isoform): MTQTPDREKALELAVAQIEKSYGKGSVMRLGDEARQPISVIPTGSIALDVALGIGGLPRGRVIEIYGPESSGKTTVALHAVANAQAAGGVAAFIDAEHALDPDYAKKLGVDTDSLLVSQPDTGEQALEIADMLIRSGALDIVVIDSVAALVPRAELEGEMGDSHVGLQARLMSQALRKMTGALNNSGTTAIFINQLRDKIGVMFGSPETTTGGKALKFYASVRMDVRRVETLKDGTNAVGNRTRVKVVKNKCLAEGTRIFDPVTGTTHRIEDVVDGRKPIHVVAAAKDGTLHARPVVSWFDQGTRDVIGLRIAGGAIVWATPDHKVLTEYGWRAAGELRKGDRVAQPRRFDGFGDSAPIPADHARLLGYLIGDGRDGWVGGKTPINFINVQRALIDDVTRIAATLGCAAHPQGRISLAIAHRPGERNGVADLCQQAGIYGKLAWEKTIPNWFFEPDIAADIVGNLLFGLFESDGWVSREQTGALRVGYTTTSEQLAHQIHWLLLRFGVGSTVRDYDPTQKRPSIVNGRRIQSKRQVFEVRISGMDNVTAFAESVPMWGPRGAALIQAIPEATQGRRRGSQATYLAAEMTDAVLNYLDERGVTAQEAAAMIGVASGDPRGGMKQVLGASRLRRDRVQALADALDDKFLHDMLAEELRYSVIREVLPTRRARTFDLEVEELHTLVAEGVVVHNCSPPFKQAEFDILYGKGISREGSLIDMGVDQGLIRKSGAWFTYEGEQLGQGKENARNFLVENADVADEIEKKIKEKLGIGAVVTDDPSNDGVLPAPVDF
Numbers without * were called inactive; i = inactive; / = no result given; + = active, no number.

SMILES	FBA Mtb inh	GDH-TPI counter	BH1578 lux ind	UGM FP inh	Rv3671c inh	RecA splice inh
O=C(/C=C/c1ccccc1)Nc1nnc(-c2ccco2)o1	-3	45*	0	1	13	-5
Cc1ccc(-c2cc(C(=O)O)c3ccccc3n2)s1	+	15	i	-1	/	-15
Cc1ccc(-c2nc(C(=O)NCCCN(C)C)cc3c2[nH]c2ccccc23)cc1	28*	9	0	-3	-22	2
O=c1/c(=C/c2ccco2)sc2n1CN(c1ccccc1)CN=2	-3	32*	-3	-1	3	1
COc1c(OC(C)=O)c(=O)n2c3ccccc3c3ccnc1c32	12	9	0	2	9	2
Fc1ccc(-n2nnc(-c3ccccc3Br)n2)cc1	-2	-2	0	0	2	2
Cc1ccc(-n2nc(-c3ccc(N)cc3)cc2N)cc1	-2	9	-1	-1	12	1
C=CCn1c(=O)/c(=C2/Sc3cc(OC)ccc3N2C)s/c1=C1\C(=O)N(CC)C(=S)N1C	/	/	/	-4	2	0
Cc1ccc2cc3cc(C(=O)N4CC(C)CC(C)C4)oc3nc2c1 (configuration not stated)	-1	30	-6	3	-58	/
CN(C)/C=C1\N=C(c2ccc(Cl)cc2Cl)OC1=O	-2	20	i	0	3	-1
Cc1ccc(NC(=O)CN2C(=O)S/C(=C/c3ccncc3)C2=O)cc1	4	8	1	3	-1	/
Cc1ccc([N+](=O)[O-])cc1-c1[nH]c(-c2ccc(O)c(O)c2)nc1-c1ccccc1	-3	21	25*	-1	3	6
Cc1c(O)ccc2c(=O)c(Oc3ccccc3)coc12	1	-2	i	1	/	-1
COc1ccc2cc(CN(Cc3ccco3)Cc3nnnn3C3CCCCC3)c(=O)[nH]c2c1	4	27	i	-2	-4	7
CCOC(=O)C1=C(C)NC(C)=C(C(=O)OCC)C1C(=O)OCC(=O)NC1CCCCC1	11	21	3	1	5	/
O=C(N/N=C/c1ccc2c(c1)OCO2)c1ccc2c(c1)OCCO2	3	42*	0	2	-8	-3
CC(C)c1c(C(=O)N/N=C/c2ccncc2)nnn1-c1nonc1N	-2	-7	i	-1	-5	-1
CCOc1ccccc1N(C)C(=O)c1cc2c(=O)n(CC)c3ccccc3c2s1	4	42*	4	-7	-15	9
COc1ccc(C2CC(c3cccs3)=NN2C(=O)CSC2=NCCS2)cc1 (configuration not stated)	11	-8	/	-1	-5	41*
c1cc(-c2ccc(N3CCOCC3)cc2)n2ccnc2c1	+	17	0	/	/	/
COC(=O)N/N=C/c1ccc(-c2ccccc2Cl)o1	0	35*	-1	1	-6	1
CCN(CC)CCCNc1cc(C)c(C#N)c2nc3ccccc3n12	116*	14	i	/	/	/
Cc1c(OCC(=O)OC(C)C)ccc2c3c(c(=O)oc12)CCC3	12	17	6	8	-5	-2
CC(C)C(=O)Nc1ccccc1C(=O)N/N=C/c1ccc([N+](=O)[O-])cc1	0	35*	i	0	-2	0
Cc1ccc(C(=O)N2CCN(c3ncc(C(F)(F)F)cc3Cl)CC2)s1	5	9	1	-2	/	10
SMILES	FBA Mtb inh	GDH-TPI counter	BH1578 lux ind	UGM FP inh	Rv3671c inh	RecA splice inh
Cc1cc(C(=O)N/N=C/C=C/c2ccccc2)n[nH]1	-1	61*	i	1	3	0
COc1ccc(N2CCN(C(=O)CCc3ccccc3)CC2)cc1	2	5	1	-1	-4	-5
COCCN1CCn2c(nc3cc(NC(=O)c4ccc(OC)cc4)ccc32)C1	11	3	6	-2	-11	7
CSc1ncccc1C(=O)Nc1nc(C(C)(C)C)cs1	0	11	0	0	-10	/
N#Cc1nc(-c2cccs2)oc1NCCCN1CCOCC1	+	15	0	0	-2	-4
O=C(N/N=C/c1ccc([N+](=O)[O-])cc1)c1cccc(N2CCCC2=O)c1	-3	40*	0	0	3	-1
CCCc1cc(C(=O)Cc2ccc(F)cc2)c(O)cc1O	-2	32*	-1	0	-7	11
